Compound activity: PubChem, several laboratories
A selection: hits, their analogues and other compounds. The true share with any hit is near 27%.
CYP2C19 activ = increases human CYP2C19 enzyme activity; P33261; recombinant CYP2C19, luciferin-H EGE luminescence; hits give high values; 0 = fully inhibited enzyme, 1 = untreated enzyme; activation factor at 5 µM; 96,000 tested, under 10 active; AID 1025;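 active means activation factor of at least 2 at 5 µM in the primary screen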;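 further: 0 = wells with 2.5 mM tranylcypromine and 1 = vehicle-only wells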
CYP2C19 inhib = human CYP2C19 inhibition; P33261; CYP2C19 Supersomes, luciferin-H EGE luminescence, 30 min; inhibition, % at 5 µM; hit rate 21% among 96,000; AID 778;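 active means CYP2C19 inhibition above a set limit at 5 µM in the primary screen, cut at about 50% in these data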;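 further: plate controls were negative control wells for no effect and 2.5 mM tranylcypromine positive control for full effect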
CYP2C9 act = activators of human CYP2C9; activation factor at 5 µM; hit rate 1.4% among 96,000; recombinant CYP2C9, luciferin-H conversion, luminescence; hits give high values; factor 1 = untreated enzyme, 0 = blocked; P11712;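 active means activation factor of 2 or more for CYP2C9 at a 5 µM dose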;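 further: 0 = sulfaphenazole-blocked wells and 1 = vehicle-only wells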
Target sequence (P11712 whole entry, looked up): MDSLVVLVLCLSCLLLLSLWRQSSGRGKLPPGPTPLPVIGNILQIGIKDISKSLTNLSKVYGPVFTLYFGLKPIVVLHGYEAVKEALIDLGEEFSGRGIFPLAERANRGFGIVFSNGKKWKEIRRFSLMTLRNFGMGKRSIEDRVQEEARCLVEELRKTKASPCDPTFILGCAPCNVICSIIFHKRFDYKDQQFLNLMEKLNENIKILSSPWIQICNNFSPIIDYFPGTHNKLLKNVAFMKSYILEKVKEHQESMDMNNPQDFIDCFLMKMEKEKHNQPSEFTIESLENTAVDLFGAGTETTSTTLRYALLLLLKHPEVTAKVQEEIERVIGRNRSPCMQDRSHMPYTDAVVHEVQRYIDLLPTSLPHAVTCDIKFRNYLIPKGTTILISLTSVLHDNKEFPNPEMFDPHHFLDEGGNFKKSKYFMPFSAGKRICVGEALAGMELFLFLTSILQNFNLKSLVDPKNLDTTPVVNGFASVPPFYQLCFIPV
sEH activator = increases human soluble epoxide hydrolase activity; activation, % at 2 µM; hit rate 0.04% among 91,000; purified human sEH enzymatic activity, activator screen; in the data active means activation above about 37%
CYP2C9 inhib = blocks human cytochrome P450 2C9; P11712; CYP2C9 Supersomes, luciferin-H conversion, luminescence; inhibition, % at 5 µM; hit rate 20% among 96,000;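 active means blocking of liver enzyme CYP2C9 beyond about 50% at 5 µM, limit read from the data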
sEH inh = blocks human soluble epoxide hydrolase activity. recombinant human sEH enzymatic activity assay. inhibition, % at 2 µM. P34913. AID 707. hit rate 0.34% among 91,000; in the data active means inhibition above about 80%
Active calls of the source: *.

`CCOC(=O)c1cnn2c(C(F)(F)F)cc(-c3ccccc3)nc12` gave CYP2C19 activ 0.7, CYP2C19 inhib 27.5, CYP2C9 act 0.5 and CYP2C9 inhib 53.9*.
`Cc1cc(C)c2nc(N3CCCN(C(=O)c4ccco4)CC3)c(C#N)cc2c1` gave CYP2C19 activ 0.3, CYP2C19 inhib 73.3*, CYP2C9 act 0.1, sEH activator -1.1, CYP2C9 inhib 86.9* and sEH inh 2.3.
Cc1nn(CC(=O)NCc2ccc(OC(C)C)cc2)c(=O)c2cc3occc3n12 was read as CYP2C19 activ 0.9, CYP2C19 inhib 8.2, CYP2C9 act 1.3, sEH activator -3.9, CYP2C9 inhib -31.7 and sEH inh 4.1.
CN1CCN(C(=O)c2cn(-c3ccccc3)nc2-c2cccnc2)CC1 was read as CYP2C19 activ 1, CYP2C19 inhib -1.9, CYP2C9 act 1.3, sEH activator 14.7, CYP2C9 inhib -30.2 and sEH inh -11.2.
Screening Oc1ccccc1C1=Nc2ncnn2C(c2ccc(F)cc2)C1 (stereo not drawn) returned CYP2C19 activ 0.4, CYP2C19 inhib 56.6*, CYP2C9 act 0.5 and CYP2C9 inhib 48.8.
CC(=O)c1cccc(S(=O)(=O)N(Cc2cc3cc4c(cc3[nH]c2=O)OCCO4)CC2CCCO2)c1 (stereo not drawn) was read as CYP2C19 activ 0.7, CYP2C19 inhib 26.6, CYP2C9 act 0.7, sEH activator 1.5, CYP2C9 inhib 29.7 and sEH inh 2.4.
For O=[N+]([O-])c1cc(C(F)(F)F)ccc1NCCc1c[nH]c2ccc(O)cc12 the results were CYP2C19 activ 1, CYP2C19 inhib 4.0, CYP2C9 act 0.3, sEH activator 2.3, CYP2C9 inhib 74.8* and sEH inh -2.2.
C/C(CC(=O)NCCCN1CCOCC1)=N\NC(=O)COc1ccc(Cl)cc1 was read as CYP2C19 activ 1, CYP2C19 inhib -3.7, CYP2C9 act 1.1, sEH activator -4.1, CYP2C9 inhib -12.2 and sEH inh 6.4.
Cc1ccc(C2N(C)c3ccccc3-c3nc4ccccc4n32)o1 (stereo not drawn) was read as CYP2C19 activ 0.1, CYP2C19 inhib 86.9*, CYP2C9 act 0.1, sEH activator 1.0, CYP2C9 inhib 92.6* and sEH inh 0.4.
Screening Cn1c(SCC(=O)Nc2cccc(Br)c2)nnc1-c1cc2ccccc2o1 returned CYP2C19 activ 0.7, CYP2C19 inhib 33.7, CYP2C9 act 0.6, sEH activator 6.5, CYP2C9 inhib 41.4 and sEH inh -4.5.
CN(Cc1ccccc1)C(=O)CCC(=O)N(C)Cc1ccccc1 was read as CYP2C19 activ 1, CYP2C19 inhib -4.0, CYP2C9 act 1.1, sEH activator -18.2, CYP2C9 inhib -12.8 and sEH inh 18.3.
`O=C(Nc1cccc(C(=O)N2CCN(Cc3ccccc3)CC2)c1)c1ccccc1` gave CYP2C19 activ 0.2, CYP2C19 inhib 83.4*, CYP2C9 act 1, sEH activator 2.2, CYP2C9 inhib -1.8 and sEH inh 1.3.
O=C(N/C=N/O)C1=NOC(CNc2ncc(C(F)(F)F)cc2Cl)C1 (stereo not drawn) was read as CYP2C19 activ 0.2, CYP2C19 inhib 77.3*, CYP2C9 act 0.9, sEH activator -1.1, CYP2C9 inhib 5.2 and sEH inh 0.0.
For CCn1c2ccccc2c2cc(NC(C)=O)ccc21 the results were CYP2C19 activ 0, CYP2C19 inhib 98.5*, CYP2C9 act 0.7, sEH activator -7.7, CYP2C9 inhib 29.7 and sEH inh 2.3.
Screening O=C(OCCN1C(=O)c2ccccc2C1=O)C1CCN(S(=O)(=O)c2cccs2)CC1 returned CYP2C19 activ 0.1, CYP2C19 inhib 85.9*, CYP2C9 act 0, sEH activator 11.9, CYP2C9 inhib 96.6* and sEH inh -7.5.
Screening CCN(CC)C(=O)C(C)OC(=O)c1ccc(O)cc1 (stereo not drawn) returned CYP2C19 activ 1, CYP2C19 inhib -2.2, CYP2C9 act 1, sEH activator -4.9, CYP2C9 inhib 1.7 and sEH inh 6.2.
`Cc1ccc(Oc2nc(-c3ccccc3)ncc2S(=O)(=O)c2ccc(C)cc2)cc1` gave CYP2C19 activ 0.7, CYP2C19 inhib 30.8, CYP2C9 act 1, sEH activator 7.6, CYP2C9 inhib -3.7 and sEH inh -5.4.
Screening CCCN(CCC)CC(O)CN(c1ccccc1)S(=O)(=O)c1ccc(C)cc1 (stereo not drawn) returned CYP2C19 activ 0.8, CYP2C19 inhib 15.1, CYP2C9 act 0.9, sEH activator -9.1, CYP2C9 inhib 11.0 and sEH inh 10.9.
`Cc1oc(C)c2c(=O)ccc3c(c12)OC(N)=C(C#N)C3c1ccccc1` (stereo not drawn) gave CYP2C19 activ 0.6, CYP2C19 inhib 39.1, CYP2C9 act 0.5, sEH activator 1.0, CYP2C9 inhib 48.4 and sEH inh -3.1.
COc1ccc(N2C(=O)C3C4C=CC(CC4)C3C2=O)c([N+](=O)[O-])c1 (stereo not drawn) was read as CYP2C19 activ 0.9, CYP2C19 inhib 11.2, CYP2C9 act 1.2, sEH activator 3.9, CYP2C9 inhib -23.1 and sEH inh -1.1.
Screening COc1ccc(N(CC(=O)Nc2ccc3c(c2)OCCO3)S(=O)(=O)c2c(C)nn(C)c2C)cc1 returned CYP2C19 activ 0.5, CYP2C19 inhib 54.7*, CYP2C9 act 0.3, sEH activator 4.9, CYP2C9 inhib 74.5* and sEH inh -2.6.
Screening CC1=NN(c2ccccc2)C(=O)/C1=C\c1c(C)[nH]n(-c2ccccc2)c1=O returned CYP2C19 activ 1, CYP2C19 inhib -4.7, CYP2C9 act 0.5, sEH activator -1.2, CYP2C9 inhib 50.9* and sEH inh 1.8.
Screening COc1ccc(CCNC(=O)C2CCN(S(=O)(=O)c3cccc4nonc34)CC2)cc1OC returned CYP2C19 activ 0.7, CYP2C19 inhib 27.1, CYP2C9 act 0.8, sEH activator -14.1, CYP2C9 inhib 17.8 and sEH inh 15.7.
Screening C=CCn1c(SCc2nc3ccccc3c(=O)[nH]2)nc2ccccc2c1=O returned CYP2C19 activ 0.7, CYP2C19 inhib 33.2, CYP2C9 act 0.2, sEH activator -0.2, CYP2C9 inhib 82.8* and sEH inh 0.3.
Screening CCCN(CCC)C(=O)Cn1c(=O)n(CCCCC(=O)NC2CCCC2)c(=O)c2ccccc21 returned CYP2C19 activ 0.8, CYP2C19 inhib 19.4, CYP2C9 act 0.5, sEH activator -4.6, CYP2C9 inhib 46.2 and sEH inh 5.1.
Screening CN1CCN(C2=C(Cl)C(=O)N(Cc3ccccc3)C2=O)CC1 returned CYP2C19 activ 0.4, CYP2C19 inhib 64.1*, CYP2C9 act 0.9, sEH activator 6.2, CYP2C9 inhib 14.2 and sEH inh -5.3.
Screening CC1CCOC2(O1)C(=O)N(CN1CCN(c3ccccc3F)CC1)c1ccccc12 (stereo not drawn) returned CYP2C19 activ 1, CYP2C19 inhib 0.0, CYP2C9 act 1.2, sEH activator -7.5, CYP2C9 inhib -16.1 and sEH inh 5.7.
